PubChem BioAssay (NCI)
About 79,000 compounds went through this panel and 15% of them were active in at least one assay; those are over-represented in the sample as a whole. The source made the active and inactive calls. Cut-off read from the data, not from the text of the source: active = growth inhibition above about 70%; inactive = the rest.

Experiments:
[1] = NCI Yeast Anticancer Drug Screen. Data for the rad50 strain (AID 155);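 note: 0% = growth of vehicle-only cultures of the same strain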; conditions: S. cerevisiae rad50 strain growth inhibition; at 50.0 µM; stronger effect = higher value
Outline: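 Genetically altered yeast (DNA repair pathway); compound treatment; growth inhibition vs vehicle ctrl.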

[2] = NCI Yeast Anticancer Drug Screen. Data for the mec2-1 strain (AID 157); conditions: S. cerevisiae mec2-1 strain, at 50.0 µM, stronger effect = higher value
Outline: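 Using mec2-1 yeast: add compound, measure growth, express inhibition versus vehicle-treated cultures.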

[3] = NCI Yeast Anticancer Drug Screen. Data for the sgs1 mgt1 strain (AID 161);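 note: 0% = growth of cultures given vehicle only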; conditions: S. cerevisiae sgs1 mgt1 strain, at 50.0 µM, stronger effect = higher value
Outline: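 Percent growth inhibition was derived by comparing compound-exposed mutant yeast with vehicle-exposed cultures. The strain carries alterations in DNA damage repair.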

[4] = NCI Yeast Anticancer Drug Screen. Data for the cln2 rad14 strain (AID 165);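 note: 0% = growth equal to vehicle treated cultures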; conditions: S. cerevisiae cln2 rad14 strain, at 50.0 µM, stronger effect = higher value
Outline: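 Yeast strain cln2 rad14, bearing defects in cell cycle control and DNA repair, serves as the test system; values reflect growth inhibition compared with vehicle.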

[5] = NCI Yeast Anticancer Drug Screen. Data for the bub3 strain (AID 167); conditions: S. cerevisiae bub3 mutant strain, at 50.0 µM, stronger effect = higher value
Outline: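 Yeast carrying a defined mutation is treated with each compound, and growth is compared with that of vehicle-exposed cells to give inhibition.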

[6] = NCI Yeast Anticancer Drug Screen. Data for the mlh1 rad18 strain (AID 175); conditions: S. cerevisiae mlh1 rad18 strain growth inhibition; at 50.0 µM; stronger effect = higher value
Outline: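 Steps: expose repair-defective yeast to compound; measure growth; express inhibition against vehicle-treated controls.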

Measured: growth inhibition

N#CSCc1cc(Cl)c(CSC#N)c(Cl)c1Cl
inactive: [1] -6.95% | [2] 22.2% | [3] -3% | [4] 16.6% | [5] 13.2% | [6] 31.4%

C=CCNC(=O)C1C2C=CC(C2)C1C(=O)NCC=C (stereo unspecified)
inactive: [1] 4.95% | [2] -4.8% | [3] -21.9% | [4] -4.85% | [5] -7.95% | [6] 24.8%

O=c1nc(Oc2ccccc2)nc2ncccn12
inactive: [1] 47% | [2] 26.1% | [3] 40.5% | [4] 20.2% | [5] 50.6% | [6] 65%

OC(c1ccccc1)(c1ccccc1)C(O)(c1ccccc1)c1ccccc1
inactive: [1] 4.3% | [2] 6.25% | [3] 19.5% | [4] -16.2% | [5] -3.35% | [6] 33.4%

O=S(=O)(OCCCCCCCCCCOS(=O)(=O)c1ccc(Cl)cc1)c1ccc(Cl)cc1
inactive: [1] -7.6% | [2] -3.6% | [3] -3.6% | [4] 8.6% | [5] -5.3% | [6] -4.55%

CC(=N\N=C\c1ccccn1)/C(C)=N/N=C(C)/C(C)=N/N=C/c1ccccn1
inactive: [1] 29.1% | [2] 17.9% | [3] 7.9% | [4] 11.4% | [5] 1.95% | [6] -23.1%

O=S(O)CCCSSSCCCS(=O)O
inactive: [1] 26.1% | [2] 20.9% | [3] 45.5% | [4] 37% | [5] 20% | [6] 38.6%

COC(=O)CCSCC(N)C(=O)O (stereo unspecified)
inactive: [1] 1.3% | [2] -2.95% | [3] -13.3% | [4] -39.5% | [5] -0.95% | [6] -18.4%

CCOc1ccc(NC(=O)c2cccc(C(=O)Nc3ccc(OCC)cc3)c2)cc1
inactive: [1] -13.8% | [2] -12.3% | [3] -8.15% | [4] -20.9% | [5] -5.35% | [6] -0.7%

CC(NNC(=S)N1CCC(c2ccccc2)CC1)c1ccc2ccccc2n1 (stereo unspecified)
inactive: [1] -48.9% | [2] 9.25% | [3] 29.9% | [4] 11.5% | [5] -2% | [6] 26.9%

CC(=O)c1c(P(=O)(OC(C)C)OC(C)C)nn(-c2ccc([N+](=O)[O-])cc2)c1C
inactive: [1] 59.1% | [2] 20.1% | [3] 22.1% | [4] -0.95% | [5] 14.2% | [6] 32.2%

CC(CC#N)NC(=O)C1CCC(N)=N1 (stereo unspecified)
inactive: [1] -14.3% | [2] -18.2% | [3] -8.95% | [4] 1.4% | [5] -7.35% | [6] -9.9%

CCOCc1cnc(SC)nc1N
inactive: [1] -0.75% | [2] 7.35% | [3] -9.45% | [4] -0.25% | [5] -0.15% | [6] -14.4%

COc1ccc(-n2c(C)nc3c(cnn3CN3CCCCC3)c2=O)cc1
inactive: [1] 4% | [2] -0.95% | [3] -1.25% | [4] -4.05% | [5] 8.75% | [6] 13.5%

COC(=O)C(Cc1nc2ccccc2[nH]c1=O)C(=O)C(=O)Nc1ccc(OC)cc1[N+](=O)[O-] (stereo unspecified)
inactive: [1] -14.4% | [2] -9.5% | [3] 14.3% | [4] -77.2% | [5] -1.4% | [6] 5.5%

Cc1ccc(N2CCCCN(c3ccc(C)cc3)/C(c3ccccc3)=C\2c2ccccc2)cc1
inactive: [1] -8.55% | [2] -7.3% | [3] -7% | [4] -8.2% | [5] -1.35% | [6] -29.9%

CCCc1c(OC)c(=O)c2c(OC)cc(OC)c3c4c(OC)cc(OC)c5c(=O)c(OC)c(CCC)c(c1c23)c54
active: [1] 88.3% | [2] 92% | [3] 86.4% | [4] 88.5% | [5] 83% | [6] 92.6%

CN(N)c1cnn(-c2ccccc2)c(=O)c1Cl
inactive: [1] -37.2% | [2] -48% | [3] -22.1% | [4] 19.4% | [5] 21.4% | [6] -36.6%

O=S(=O)(O)NNc1ccc(N=Nc2ccccc2)cc1
inactive: [1] 0.2% | [2] -12.9% | [3] -3.95% | [4] 11.3% | [5] -0.75% | [6] 4.75%

COC(=O)C1CCc2ccccc2C1=O (stereo unspecified)
inactive: [1] -12.6% | [2] -13.7% | [3] 1.95% | [4] 6.4% | [5] 2.7% | [6] 12.2%

C=CCCCCCCCCC(=O)NC(C)C(C)(C)C (stereo unspecified)
inactive: [1] 29.9% | [2] 19.8% | [3] 14.7% | [4] 39% | [5] 27.3% | [6] 25.5%

c1ccc(CNC(c2ccccc2)C(NCc2ccccc2)c2ccccc2)cc1 (stereo unspecified)
inactive: [1] -7.35% | [2] -0.75% | [3] -14.3% | [4] -38.4% | [5] 6.15% | [6] 10.2%

Cc1ccc(NC(=S)NC2CCCCC2)cc1Cl
inactive: [1] -2.4% | [2] 43% | [3] 29.4% | [4] -24.9% | [5] 42.3% | [6] 26.6%

c1ccc(-c2cc[c]([Sn]([c]3ccccc3)([c]3ccccc3)[c]3ccccc3)cc2)cc1
active: [1] 95.2% | [2] 98.5% | [3] 96.8% | [4] 99.2% | [5] 99% | [6] 98.2%

CCCCC1(NN=C2CCCCC2)C(=O)N(c2ccccc2)N(c2ccccc2)C1=O
inactive: [1] -11.2% | [2] -6.2% | [3] -0.4% | [4] -0.75% | [5] -7.4% | [6] -8.65%

CC(C)[N+](=C1O[B-](c2ccccc2)(c2ccccc2)O[B-]1(c1ccccc1)[C+]1CCCCC1)C(C)C (stereo unspecified)
inactive: [1] -51.1% | [2] -4.45% | [3] 10.8% | [4] 19.8% | [5] 2.15% | [6] 2.2%

CN(C)CCCNc1ncnc2nc[nH]c12
inactive: [1] -25.8% | [2] -43.7% | [3] -31.8% | [4] -19.8% | [5] -28.4% | [6] -0.15%

COc1ccc(NC=O)c(C(=O)CCNC(C)=O)c1
inactive: [1] -14.9% | [2] -20.2% | [3] -13.4% | [4] -6.8% | [5] -16.3% | [6] -51.2%

CC(C)=NOC(=O)Nc1ccccc1
inactive: [1] 44.4% | [2] -19.8% | [3] 14.9% | [4] -15.4% | [5] 1.7% | [6] 33.9%

COc1ccc(C(C)c2cc3c(cc2OCC(=O)O)OCO3)cc1OC (stereo unspecified)
inactive: [1] -7.65% | [2] -10.2% | [3] -6.85% | [4] -4.8% | [5] -0.2% | [6] -3.2%

CC(=O)N(C)c1ccc(NC(=O)Nc2c(C)cccc2C)cc1
inactive: [1] 6.55% | [2] 10% | [3] 10.7% | [4] 4.85% | [5] 19.6% | [6] 15.6%

CC(=O)Oc1c(C(OC(C)=O)OC(C)=O)ccc([N+](=O)[O-])c1OC(C)=O
inactive: [1] 34.1% | [2] 28.9% | [3] 36.5% | [4] 5.5% | [5] 9.3% | [6] 18.9%

C/C(=N\NC(N)=S)c1ccc(C)cc1C
inactive: [1] 45.4% | [2] -3.75% | [3] 57% | [4] 25.9% | [5] 7.55% | [6] 59.5%

COc1ccc2c(c1)nc1n2C(N)=Nc2ccccc2S1
inactive: [1] 44.5% | [2] 23.8% | [3] 36.2% | [4] 19.9% | [5] 58% | [6] 36.5%

O=C(Nc1ccccc1)Oc1ccccc1C1CCCCC1
inactive: [1] 26.8% | [2] 2.4% | [3] 6% | [4] 16.8% | [5] -18.9% | [6] -20%

c1ccc2c(c1)ccc1cc3c(ccc4ccccc43)cc12
inactive: [1] 15.3% | [2] -11.3% | [3] 7.9% | [4] 13.2% | [5] 34.6% | [6] 12.4%

Oc1ccc(C(O)CNCCCCCCNCC(O)c2ccc(O)c(O)c2)cc1O (stereo unspecified)
inactive: [1] -17.2% | [2] 6.65% | [3] -2% | [4] 6.5% | [5] -1.45% | [6] -4.65%

COc1cc(C(=O)C/C(CCCC(=O)Nc2ccccc2[N+](=O)[O-])=N/NC(=O)c2cc3ccccc3cc2O)ccc1O
inactive: [1] 12.9% | [2] 28.1% | [3] -9.75% | [4] 23.3% | [5] 1.4% | [6] 7.85%

N#Cc1c(-c2ccccc2)cc(-c2ccccc2)n(C2OCC(O)C(O)C2O)c1=S (stereo unspecified)
inactive: [1] 5.1% | [2] 30.6% | [3] 31.5% | [4] -7.45% | [5] 3.15% | [6] -0.05%

CONS(=O)c1ccc(Cl)cc1 (stereo unspecified)
inactive: [1] 10.8% | [2] 28.2% | [3] 6.35% | [4] -27.2% | [5] 4.95% | [6] 11%

CNC1NC(=O)c2ccccc2N1Cc1ccc(F)cc1 (stereo unspecified)
inactive: [1] 5.7% | [2] 4.5% | [3] -23.1% | [4] -19.6% | [5] -12.1% | [6] -4.25%
